Screens from PubChem BioAssay.
Shown are actives, neighbours in structure and some others; about 19% of the full set was active somewhere.
DT40 TDP1 no CPT: qHTS for Inhibitors of human tyrosyl-DNA phosphodiesterase 1 (TDP1): qHTS in cells in absence of CPT; DT40 Tdp1-/- hTDP1 cells, no CPT, ATP luminescence, 48 h; Potency, µM (series often up to 46.2 µM), for the others: at the top dose activity change, negative = growth inhibition, hits mostly inhibitors; 420,000 compounds, 15% hits; AID 686978, 2013; note: potency is the fitted concentration of half-maximal effect; % is set by controls: 0 for no effect and ±100 for the full control effect; nearly all actives have a fitted effect of over 55% in size
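Seeded 400 DT40-hTDP1 cells/well (vehicle DMSO, no 20 nM CPT); pinned compounds; ≥48 hr at 37 °C; CellTiter-Glo luminescence as viability measure.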
TGFb SMAD3 inh: inhibitors of TGF-b signaling; Potency, µM (titrated, usually from 46.1 µM), without a hit: top-dose activity, negative = inhibition, most hits filed as inhibitors; 410,000 compounds, 1.2% hits; HepG2 CAGA-GFP TGF-b/SMAD3 reporter, GFP fluorescence, 18 h; TGF-beta stimulated, 500 pg/mL final; note: potency is the fitted concentration of half-maximal effect; % is set by controls: 0 for no effect and ±100 for the full control effect; nearly all actives have a fitted effect of over 65% in size
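Cell-based qHTS in HEPG2 carrying a CAGA-GFP Smad reporter; compounds added before 500 pg/mL final TGF-beta, 18 h incubation at 37 degrees C, GFP fluorescence quantified per cell by imaging cytometry.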
ASM inhibitor: human S-ASM enzyme inhibition; P17405; placental ASM, HMU-PC fluorogenic substrate, 60 min; Potency, µM (doses to about 57.5 µM), for the others: top-dose activity change, negative = inhibition, hits mostly inhibitors; 340,000 compounds, 0.006% hits; AID 504937; note: potency is the fitted concentration of half-maximal effect
Target sequence (P17405 47-631 limits assumed): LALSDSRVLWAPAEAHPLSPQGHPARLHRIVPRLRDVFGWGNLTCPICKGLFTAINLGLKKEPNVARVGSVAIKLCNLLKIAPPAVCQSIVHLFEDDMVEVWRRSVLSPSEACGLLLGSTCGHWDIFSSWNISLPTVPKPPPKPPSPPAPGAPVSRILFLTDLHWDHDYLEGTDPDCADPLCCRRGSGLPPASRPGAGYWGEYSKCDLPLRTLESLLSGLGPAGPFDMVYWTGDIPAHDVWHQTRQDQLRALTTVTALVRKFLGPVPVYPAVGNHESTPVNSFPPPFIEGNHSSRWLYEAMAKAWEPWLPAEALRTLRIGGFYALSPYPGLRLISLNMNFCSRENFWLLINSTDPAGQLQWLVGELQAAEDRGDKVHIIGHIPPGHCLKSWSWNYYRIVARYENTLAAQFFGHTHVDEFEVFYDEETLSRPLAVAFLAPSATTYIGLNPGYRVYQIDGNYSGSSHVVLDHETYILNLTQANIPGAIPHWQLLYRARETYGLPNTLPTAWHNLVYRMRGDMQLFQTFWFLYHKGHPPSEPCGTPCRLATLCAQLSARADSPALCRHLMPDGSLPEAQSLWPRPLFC
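HMU-PC0 cleavage (9 uM final) by human placental ASM, 60 min at 37 °C following 10 min compound exposure at RT; stopped at pH 10, fluorescence Ex 386/Em 447 nm.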
TDP1 cell CPT: DT40-hTDP1 cell growth loss with CPT. chicken DT40 Tdp1-/-;hTDP1 cells + 20 nM CPT, ATP luminescence, 48 h. Potency, µM (top dose mostly 46.2 µM), for inactives: at the top dose activity change, negative = growth inhibition, most hits filed as inhibitors. 420,000 compounds, 12% hits. AID 686979; note: potency is the fitted concentration of half-maximal effect; % is set by controls: 0 for no effect and ±100 for the full control effect; nearly all actives have a fitted effect of over 55% in size
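Cell growth measured by CellTiter-Glo luminescence after a minimum 48 h, 37 C compound exposure with 20 nM CPT in Tdp1-knockout DT40 cells stably expressing hTDP1, seeded 400/well; qHTS titration format.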
IL-1B inflam inh: inflammasome signaling inhibition, IL-1 beta readout. THP-1 LPS/ATP IL-1B secretion, AlphaLISA, 16 h; active compounds read low. activity change, % at 57.5 µM. 360,000 compounds, 4.7% hits. AID 743279; in the data active = activity change below about -50%; inconclusive = mostly about -30% to -49%; note: % is set by controls: 0 for no effect and ±100 for the full control effect
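Secreted IL-1B measured by AlphaLISA bead assay after 16 h compound exposure of THP-1 cells; compounds (final up to 57.5 uM) added 1 h before LPS (250 ng/mL) and ATP (1.25 mM) stimulation; lower signal means less secretion.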
HepG2 viability: kills HepG2 cells in TGF-b inhibitor counter-screen. 410,000 compounds, 0.76% hits. Potency, µM (top dose mostly 46.1 µM), inactives show top-dose activity change, negative = cytotoxicity, most hits filed as cytotoxic. HepG2 CAGA-GFP viability, ATP luminescence, 18 h; note: potency is the fitted concentration of half-maximal effect
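CellTiter-Glo luminescence gave cytotoxicity after 18 hours at 37 degrees C. The cells were HepG2 CAGA-GFP in 1% FBS DMEM, stimulated with 500 pg/mL TGF-beta after compound addition. %Activity was normalised to no-cell wells (complete cell-killing) and DMSO (no toxicity), and curves were fitted and classified.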
* hit, by the source's call; ? = inconclusive; . = no result given. Unless noted, calls come from the whole dose curve; as a rule, active = well fitted curve in the direction sought with a large enough effect; inconclusive = small, poorly fitted or top-dose-only effect, or another doubt; inactive = no such curve, though single readings can be large; an effect the other way counts as inactive or inconclusive.

SMILES	DT40 TDP1 no CPT	TGFb SMAD3 inh	ASM inhibitor	TDP1 cell CPT	IL-1B inflam inh	HepG2 viability
COc1cccc(CN(C)C(=O)CNC(=O)c2ccc(-c3ccccc3)cc2)c1OC	?	?	11%	?	-63*	-26%
Cc1ccc(C)c(C(=O)CCC(=O)N2CCN(c3cccc(C(F)(F)F)c3)CC2)c1	12µM*	11µM*	2%	15µM*	2	-49%
COc1ccc(/C=C/C(=O)NCc2cccnc2)cc1	-12%	?	2%	-1%	21	-9%
CCOC(=O)C(=CNc1ccccc1Cl)C(=O)OCC	?	-10%	-7%	-18%	-27	-8%
Cc1cnc(C=NNC(N)=S)c2cccc(N)c12	3.7µM*	10µM*	0%	3.3µM*	62	-30%
CC(C)C[C@H]1CN=C(Nc2ccccc2)N1CCCC1CCCC1	5.2µM*	?	2%	15µM*	-63*	-99%
CNC(=S)SCCOc1ccccc1C	?	-28%	0%	9%	-13	-9%
CN1CCC(N(C)S(=O)(=O)c2ccc(NC(=O)Cc3ccc(F)cc3)cc2)CC1	3%	-7%	1%	4%	-15	-52%
CCOC(=O)c1ccccc1NC(=O)N1CCn2c(C)ccc2C1CC (stereo not drawn)	?	1%	36%	23µM*	1	-19%
c1ccc(-c2ccccc2OCCCN2CCCC2)cc1	?	13%	-1%	-27%	?	5%
CCCc1nc(SCC(=O)Nc2ccc(N3CCOCC3)cc2)c2ccccc2n1	5.2µM*	8%	-2%	?	3	-12%
O=C(C1CCN(S(=O)(=O)c2cccc3nsnc23)CC1)N1CCCc2ccccc21	?	-3%	-4%	-27%	-52*	-7%
Cc1c(C)n(-c2ccccc2)c2ncnc(NCCN(C)C)c12	11%	3%	-1%	4%	-4	-12%
CCOC(=O)C1=C(C)NC(=S)NC1c1ccc(-c2cccc(Cl)c2C)o1 (stereo not drawn)	12µM*	?	-9%	16µM*	-14	-45%
Cc1ccc(CCN=c2c([N+](=O)[O-])nn(-c3ccccc3)n2O)cc1	?	?	-8%	?	?	-1%
CSc1ccc(S(=O)(=O)Nc2ccc3c(c2)NC(=O)CC3)cc1	23µM*	?	1%	?	16	-4%
CCSc1ncc(Cl)c(C(=O)N2CCN(c3ccccc3OC)CC2)n1	4.1µM*	?	.	3.3µM*	.	-36%
CCc1nc2c(OCc3cc(Cl)cc(Cl)c3)cccn2c1N(C)C(=O)c1cccc(OC)c1	?	?	.	?	-56*	-36%
O=S(=O)(NCC1CCCO1)c1ccc(S(=O)(=O)N(Cc2ccccn2)C2CC2)cc1 (stereo not drawn)	?	-17%	1%	-5%	-18	-11%
Cc1sc2ncn(CC(=O)N3CCN(c4ccccc4)CC3)c(=O)c2c1S(=O)(=O)N1CCOCC1	?	1%	-3%	18%	3	-9%
Cc1ccc(-n2[nH]c(C)c(/C=N/Nc3ccc([N+](=O)[O-])cc3[N+](=O)[O-])c2=O)cc1	15µM*	?	-1%	21µM*	-3	-49%
Cc1ccccc1C(=O)NC(=S)Nc1ccc(S(=O)(=O)N(C)c2ccccc2)cc1	23µM*	8%	-5%	23µM*	-2	7%
Cc1ccc(OC(=O)c2sc3ncn(C)c(=O)c3c2C)cc1	-7%	10%	-2%	2%	-12	21%
